# Laboratory results taken from the OligoGym collection.
# Target: S100A4
# Assay: pooled miR-30 sensor sort-seq; sequence = guide strand
# Details: shRNA
# Also: reference of the scale not given here.
row,Sequence,sensor-assay potency score (higher = more potent)
1,TTGAGCTTGAACTTGTCACCCT,0.789
2,TTGAACTTGTCACCCTCTTTGC,-0.681
3,TAGTTCTGACTTGTTGAGCTTG,-0.701
4,TGACTTGTTGAGCTTGAACTTG,-1.01
5,TTCGTTACACATCATGGCGATG,-1.19
6,TTACACATCATGGCGATGCAGG,-0.526
7,TTTATTGAACTTGCTCAGCATC,-1.33
8,TACTCTTGGAAGTCCACCTCGT,0.392
9,TTGCTCAGCATCAAGCACGTGT,-0.253
10,TTGTTGAGCTTGAACTTGTCAC,-0.424
11,TGAGCTTGAACTTGTCACCCTC,0.664
12,TCAGCTTCTGGAAAGCAGCTTC,0.395

# Target: S100P
# Assay: as above
# Details: shRNA
row,Sequence,sensor-assay potency score (higher = more potent)
1,TGGTAGCTCCTTCTCCATCAGC,-1.75
2,TTGCCAACAAACACTTTTGGGA,-0.0452
3,TACATGAGCAGGCTCAGCCTAG,-0.833
4,AAGACGTCTATGATCATGCCCA,0.0811
5,TCCATTGGCGTCCAGGTCCTTG,-1.46
6,TTGGTCAGGGTCTGCGTGCTGC,-0.458
7,TGTCTTTTCCACTCTGCAGGAA,-0.419
